Bioassay records as filed in PubChem BioAssay.
Wnt act – Wnt/beta-catenin pathway activation | Wnt/beta-catenin reporter cell assay, activator, plate reader | activation, % at 9.35 µM | AID 743398 | 1.2% of 300,000 active; in the data active = activation above about 30%, passing the limit was not always enough; inconclusive = no clear call, values can overlap the other calls;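 note: 0% = neutral control wells and 100% = positive control wells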
esBAF inh – inhibitors of esBAF chromatin remodeling in mouse ES cells; Bmi1-luciferase knock-in reporter, 24 h; 100% = twice the neutral-well signal; reporter increase, % at 12.5 µM; 2% of 350,000 active; in the data active = activation above about 40%; inconclusive = no clear call, values can overlap the other calls;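 note: 0% = median of the plate's neutral control wells and 100% = double that signal; a rise in the Bmi1 reporter signal indicates esBAF inhibition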
Glyco luc inh – N-linked glycosylation inhibition | 0.23% of 360,000 active | reporter increase, % at 12.5 µM | D54 ERlucT glycosylation luciferase reporter, 24 h; percent of 100 nM tunicamycin response;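 active = mean luciferase reporter signal, scaled so untreated is 0 and the glycosylation-blocking control 100, at or above a set limit in every replicate; inconclusive = mean reaches the limit but not every replicate does; inactive = mean below the limit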;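 note: luciferase carries N-glycosylation sites so blocking glycosylation raises the light; 0% = median of neutral control wells and 100% = median of 100 nM tunicamycin wells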
MITF TRPM1 HTS – MITF TRPM1 promoter activation in melanoma cells; activation, % at 12.5 µM; SK-MEL-5 TRPM1-promoter luciferase, 24 h; % of positive control, neutral wells = 0; 0.75% of 300,000 active;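 active = mean activation of at least 80% with every replicate also reaching 80%; inconclusive = mean reaches 80% but some replicate falls short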;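 note: 0% = neutral control wells and 100% = parthenolide positive control wells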
PvdQ inh – P. aeruginosa PvdQ acylase inhibition; inhibition, % at 10 µM; 0.063% of 340,000 active; purified PvdQ acylase, fluorescence plate reader; in the data active = inhibition above about 30%, passing the limit was not always enough; inconclusive = no clear call, values can overlap the other calls;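 note: 0% = vehicle neutral wells and 100% = reference inhibitor wells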
Vif imaging – blocks HIV Vif function. HEK293T cells, Vif self-association by quenched fluorescence, imaging, 24 h. inhibition, % at 7.49 µM. 0.35% of 340,000 active. AID 602346; in the data active = inhibition above about 50%, passing the limit was not always enough; inconclusive = no clear call, values can overlap the other calls; inactive = below about 31%
Numbers without * were called inactive; ? = inconclusive; . = no result shown. An excerpt weighted towards active compounds, which were near 2.9% of everything screened.

SMILES	Wnt act	esBAF inh	Glyco luc inh	MITF TRPM1 HTS	PvdQ inh	Vif imaging
C[C@@H]1CN([C@H](C)CO)C(=O)c2cccc(NC(=O)c3nc4ccccc4s3)c2O[C@H]1CN(C)S(=O)(=O)c1cccs1	.	-1	.	.	.	.
COc1cc(NC(C)=O)ccc1NC(=O)c1cc2ccccc2o1	3	55*	1	39	5	8
CCOC(=O)c1[nH]c2ccccc2c1N=CN(C)C	.	.	2	-9	-16	6
C[C@@H]1CN([C@@H](C)CO)C(=O)c2cc(NC(=O)Cn3cnnn3)ccc2O[C@@H]1CN(C)Cc1ccc(Oc2ccccc2)cc1	.	2	.	.	.	.
O=C(/C=C/Nc1cccc(F)c1)c1ccco1	.	45*	-4	93*	1	-11
CC(=O)N1[C@@H]2c3ccc(C4=CCCCC4)c(=O)n3C[C@H]1[C@H](CO)[C@H]2C(=O)NCc1cc(F)cc(F)c1	.	-1	.	.	.	.
CC1(C)CC(=O)C=C(c2cc3ccccc3s2)C1	10	19	0	35	3	-7
CC(=O)NCCC(=O)Nc1nc2ccc(Oc3ccccc3)cc2s1	24	22	-12	109*	-8	10
CO[C@H]1CN(C)C(=O)c2ccc(NC(=O)C3CCOCC3)cc2OC[C@@H](C)N(C(=O)c2ccccc2)C[C@H]1C	.	-6	.	.	.	.
Cc1cc(NC(=O)c2cncc(Br)c2)ccc1NC(=O)c1cc2ccccc2o1	-4	-32	-10	-65	-17	104*
CC(=O)N1CC[C@@H]2[C@H]1c1cc(-c3ccccc3)ccc1N(C)[C@H]2CO	.	7	.	.	.	.
CCCn1nnc(NC(=O)c2ccc(Br)cc2)n1	-4	35	-2	57	11	5
Cc1ccc(S(=O)(=O)Nc2ccc(SC(F)F)cc2)c(C)c1	.	.	-3	3	6	61*
COc1ccc(C2CC(=O)c3ccccc3O2)cc1 (stereo not drawn)	43*	61*	-1	126*	7	4
Cc1ccc(C(=O)Cn2cnc3ccccc3c2=O)cc1C	12	57*	0	67	11	-10
Cc1noc(C)c1NC(=O)N(C)C[C@@H]1Oc2c(NC(=O)c3cnccn3)cccc2C(=O)N([C@@H](C)CO)C[C@H]1C	.	2	.	.	.	.
Cc1ccc(O)c(-c2cc3ccccc3[nH]2)c1	37*	30	-2	20	-5	-5
CCN1CCC2(CCN(C(=O)c3cc(COc4cc(C)ccc4C)on3)C2)C1 (stereo not drawn)	2	5	-2	-4	-4	-1
C[C@H](CO)N1C[C@H](C)[C@@H](CN(C)C(=O)C2CC2)Oc2cc(C#CCN(C)C)ccc2S1(=O)=O	.	2	.	.	.	.
COc1ccc(-c2ccc(C(=O)Nc3ccccc3)c3occc23)c(C)c1	5	86*	-7	.	.	-14
O=c1c2ccccc2c(=O)n(-c2ccccc2)n1-c1ccccc1	37*	-2	2	-15	1	17
O=C1/C(=C/c2ccco2)CCc2ccccc21	24	.	-2	22	-8	-1
C[C@@H]1CCCCO[C@H](CN(C)C(=O)Nc2ccccc2)[C@@H](C)CN([C@H](C)CO)C(=O)c2cc(NC(=O)c3ccncc3)ccc2O1	.	2	.	.	.	.
COC(=O)c1ccc(Oc2coc3cc(OCc4cnn(-c5ccccc5)c4)ccc3c2=O)cc1	-2	.	3	-21	-10	142*
O=C(O)C(Cc1c[nH]c2ccccc12)N1C(=O)c2ccccc2C1=O (stereo not drawn)	43*	.	-2	-12	5	6
SMILES	Wnt act	esBAF inh	Glyco luc inh	MITF TRPM1 HTS	PvdQ inh	Vif imaging
CCCCc1ccc(NC(=O)CC(C)C)cc1	-10	48*	-1	62	-12	19
COc1cc(/C=C/C(=O)c2ccc(Cl)s2)cc(OC)c1O	.	10	?	-24	-7	0
CCn1cnc2c(Nc3cc(F)cc(F)c3)nc(C#N)nc21	26	57*	1	70	24	1
S=C(c1ccc(-c2ccc(Br)cc2)o1)N1CCCCC1	46*	48*	-4	72	-12	-1
Cc1cccc(C(=O)Nc2sc3c(c2C(=O)O)CCCC3)c1	9	72*	-1	-7	-7	-6
c1ccc(N2CCN(c3nc4cc5c(cc4s3)OCCO5)CC2)cc1	?	48*	-3	.	-13	-21
COC(=O)Nc1nnc(-c2ccccc2OC)s1	49*	.	-3	45	-13	-7
CC(C)NC(=O)Nc1cccc2c1O[C@H](CN(C)S(=O)(=O)c1ccc(Cl)cc1)[C@H](C)CN([C@H](C)CO)C2=O	.	-4	.	.	.	.
Cc1ccc(S(=O)(=O)Nc2ccc3c(c2)C(=O)N([C@@H](C)CO)C[C@H](C)[C@@H](CN(C)S(=O)(=O)c2c(C)noc2C)OCCCC[C@H](C)O3)cc1	.	-3	.	.	.	.
C#CCn1c(=NC(=O)c2cccs2)sc2cccc(OCC)c21	-3	1	2	12	-3	-1
COc1ccccc1NC(=O)NCCc1ccccc1	2	3	0	19	-13	-5
CCOC(=O)/C(C#N)=C/c1ccc(-c2ccsc2C(=O)OC)o1	-3	54*	-2	.	-9	14
O=C(NCC[C@H]1CC[C@@H](NS(=O)(=O)c2ccc(F)cc2)[C@@H](CO)O1)Nc1ccc(F)cc1	.	12	.	.	.	.
O=C(Nc1cccc(Cl)c1)c1ccc2ncsc2c1	17	48*	1	46	-13	-5
COc1ccccc1-c1ccc2c(c1)[C@H]1[C@H](CCN1S(=O)(=O)c1cccc(C)c1)[C@@H](CO)N2	.	-10	.	.	.	.
CO[C@H]1CN(C)C(=O)c2ccc(NC(=O)C3CCC3)cc2OC[C@@H](C)N(C(=O)NC(C)C)C[C@@H]1C	.	-8	.	.	.	.
CN1CCN(C(=O)c2cccc(-c3ccc4nccn4c3)c2)CC1	2	-6	0	.	.	3
CCn1c(COc2ccccc2)nc2ccccc21	-5	58*	-2	26	-12	-7
COc1ccc(-c2ccc(OC)cc2)cc1	.	54*	2	?	52*	6
COCC(=O)Nc1ccc2c(c1)[C@@H]1C[C@H](CC(=O)NC3CCCC3)O[C@H](CO)[C@@H]1O2	.	0	.	.	.	.
CC(CC(=O)O)CC(=O)Nc1cc(C(F)(F)F)cc(C(F)(F)F)c1 (stereo not drawn)	51*	.	2	.	-8	11
Cc1ccc(CC(=O)c2ccc(Cl)cc2)cc1	-2	?	-3	92*	-10	-13
COc1ccc(/C=C2\COc3ccccc3C2=O)cc1OC	33*	.	36*	-8	-13	-3
Cc1ccc2nc(NC(=O)CCNS(=O)(=O)c3ccc(Br)s3)sc2c1	1	14	-2	12	-8	12
O=C(C1CC1)N1[C@@H](CO)[C@@H]2c3ccccc3N(S(=O)(=O)c3ccc(F)cc3)C[C@@H]21	.	-2	.	.	.	.
CCNC(=O)Nc1ccc2c(c1)C(=O)N(C)[C@H]1CC[C@@H](CC(=O)NCC3CC3)O[C@H]1CO2	.	-3	.	.	.	.
COCC(=O)Nc1ccc2c(c1)OC[C@@H](C)N(C(=O)c1ccccc1F)C[C@@H](C)[C@@H](OC)CN(C)C2=O	.	2	.	.	.	.
